Assay outcomes as filed in PubChem.
Rows were chosen to be rich in hits. Some 6% of all compounds tested hit in one or more screens of this group.
DRD3 agonist: qHTS of D3 Dopamine Receptor Agonist: qHTS; D(3) dopamine receptor (Homo sapiens), P35462; D3R DiscoveRx beta-arrestin cells, luminescence, 90 min; hit rate 0.58% among 410,000; max activation, %; in the data active = max activation above about 30%
Target sequence (P35462 whole entry, looked up): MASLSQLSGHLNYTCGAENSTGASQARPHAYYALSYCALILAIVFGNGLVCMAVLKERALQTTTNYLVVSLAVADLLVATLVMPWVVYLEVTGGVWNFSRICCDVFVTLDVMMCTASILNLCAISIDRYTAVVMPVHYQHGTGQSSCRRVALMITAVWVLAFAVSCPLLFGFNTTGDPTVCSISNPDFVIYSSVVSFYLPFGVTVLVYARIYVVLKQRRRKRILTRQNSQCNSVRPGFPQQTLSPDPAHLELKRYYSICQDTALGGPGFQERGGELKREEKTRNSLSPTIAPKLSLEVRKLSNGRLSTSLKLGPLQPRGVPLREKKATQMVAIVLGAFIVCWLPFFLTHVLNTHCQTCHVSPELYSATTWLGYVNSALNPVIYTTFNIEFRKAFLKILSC
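Agonist mode: compounds and dopamine controls were applied to plated cells for 90 min at 37 degrees C after an overnight attachment at 1500 cells/well. Luminescent read-out followed 30 - 60 minutes at room temperature with DiscoveRx detection reagent.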
D1 agonist: Allosteric Agonists of the Human D1 Dopamine Receptor: qHTS; D(1A) dopamine receptor (Homo sapiens), P21728; HEK293 T-REx D1 cells, calcium flux, agonist mode; activation, % at 2 µM; hit rate 1% among 360,000; AID 504660, 2011; in the data active = activation above about 30%
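Inducible HEK293 T-REx D1 cells, force-coupled to calcium signalling, were plated at 4000 cells/well with tetracycline and held overnight at 30 C. After no-wash calcium dye loading, compound-evoked calcium rise over 180 s flagged agonists.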
D3 antag: qHTS of D3 Dopamine Receptor Antagonist: qHTS; D3R cells, DiscoveRx beta-arrestin luminescence, antagonist mode; active compounds read low; hit rate 2.5% among 360,000; max response, negative = inhibition, %; in the data active = max response below about -50%; inconclusive = no clear call, values can overlap the other calls
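Cells expressing the human receptor were seeded at 1500 cells/well, incubated overnight at 37 degrees C in 5% CO2, then exposed to library compounds with dopamine controls for 90 minutes at 37 degrees C before luminescent detection.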
D1 PAM: Potentiators of Human D1 Dopamine Receptor: qHTS; D(1A) dopamine receptor (Homo sapiens), P21728; HEK293 TREx D1 cells, calcium flux, dopamine EC20 potentiation; potentiation, % at 10 µM; hit rate 0.036% among 360,000; AID 504651, 2011; in the data active = potentiation above about 30%
D1 antag: Antagonist of Human D 1 Dopamine Receptor: qHTS; D(1A) dopamine receptor (Homo sapiens), P21728; HEK293 TREx D1 cells, calcium flux, dopamine EC80; active compounds read low; activity change, negative = inhibition, % at 10 µM; hit rate 3.2% among 360,000; AID 504652, 2011; in the data active = activity change below about -30%
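Compound effects on dopamine-evoked calcium signalling were measured in tetracycline-induced HEK293 Trex D1 cells. Dopamine at EC80 followed a 180 s compound pre-read, and fluorescence was tracked kinetically for 180 s more.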
Numbers stand for hits; ! = not active in a repeat.

Results for O=C(NNC(=S)Nc1ccccc1)NNC(=S)Nc1ccccc1 ?
DRD3 agonist: inactive; D1 agonist: inactive; D3 antag: -69.6; D1 PAM: inactive; D1 antag: inactive

How did COc1ccc(NC(=O)Nc2cccc(OCc3cc(=O)n4cccc(C)c4n3)c2)c(OC)c1 do in these assays?
DRD3 agonist: inactive; D1 agonist: inactive; D1 PAM: inactive; D1 antag: inactive

How did COc1cccc(CN(C)C(=O)c2ccc(COc3ccc(Cl)cc3)cc2)c1OC do in these assays?
DRD3 agonist: inactive; D1 agonist: 54.4; D3 antag: inactive; D1 antag: inactive

What do the screens show for `COCCNCCCOc1ccc(Cl)cc1Br`?
DRD3 agonist: inactive; D1 agonist: inactive; D3 antag: -78; D1 PAM: inactive; D1 antag: inactive

Results for Cc1nnc(Nc2ccc3c(c2)OCO3)c2ccccc12 ?
DRD3 agonist: inactive; D1 agonist: inactive; D3 antag: -63; D1 PAM: inactive; D1 antag: inactive

How did COc1cccc(Cc2nc3ccccc3nc2SCC(=O)N2CCCc3ccccc32)c1 do in these assays?
DRD3 agonist: inactive; D1 agonist: inactive; D1 PAM: inactive; D1 antag: inactive

What do the screens show for `O=C(CCN1CCN(c2ccc(F)cc2)CC1)Nc1ccc(F)cc1`?
DRD3 agonist: inactive; D1 agonist: inactive; D3 antag: -82; D1 PAM: inactive; D1 antag: inactive

Results for Cc1ccc(OCCCN2CCCC2)c(C)c1 ?
DRD3 agonist: inactive; D1 agonist: inactive; D3 antag: -52; D1 PAM: inactive; D1 antag: inactive

What do the screens show for `Cc1ccc(OCCCCN2CCCCC2)c(C)c1`?
DRD3 agonist: inactive; D1 agonist: inactive; D3 antag: inactive; D1 PAM: inactive; D1 antag: inactive

What do the screens show for `CCOc1ccc(NC(=O)CCN2CCN(c3ccccc3)CC2)cc1`?
DRD3 agonist: inactive; D1 agonist: inactive; D3 antag: -52.5; D1 PAM: inactive; D1 antag: inactive

What do the screens show for `O=C(NN=Cc1cc([N+](=O)[O-])ccc1O)c1cccc2ccccc12`?
DRD3 agonist: inactive; D3 antag: inactive

How did O=[N+]([O-])c1ccc(N2CCN(c3ccc(F)cc3)CC2)cc1 do in these assays?
DRD3 agonist: inactive; D1 agonist: inactive; D3 antag: inactive; D1 PAM: inactive; D1 antag: inactive

What do the screens show for `CCC(C)[C@H](NC(=O)Nc1cccc(Cl)c1)C(=O)O` (some centres undefined)?
DRD3 agonist: inactive; D1 agonist: 31.0; D3 antag: inactive; D1 PAM: inactive; D1 antag: inactive

What do the screens show for `COc1ccc2cc3cc(C(=O)Nc4ccccc4C)oc3nc2c1`?
DRD3 agonist: inactive; D1 agonist: inactive; D1 PAM: inactive; D1 antag: inactive

What do the screens show for `Cc1ccc(S(=O)(=O)Cn2nnnc2C(C)N2CCN(C(=O)c3ccco3)CC2)cc1` (centres undefined)?
DRD3 agonist: inactive; D1 agonist: inactive; D3 antag: inactive; D1 PAM: inactive; D1 antag: inactive

What do the screens show for `COc1ccc(/C=C/C(=O)O)cc1S(=O)(=O)NCc1ccccc1`?
DRD3 agonist: 36; D1 agonist: inactive; D3 antag: inactive; D1 PAM: inactive; D1 antag: inactive

Results for COc1ccc(OC)c(NC(=S)Nc2ccccc2)c1 ?
DRD3 agonist: inactive; D1 agonist: inactive; D3 antag: inactive; D1 PAM: inactive; D1 antag: inactive

What do the screens show for `CCC1(C)Cc2ccccc2-c2nc(NCCO)[nH]c(=O)c21` (centres undefined)?
DRD3 agonist: inactive; D1 agonist: inactive; D3 antag: -52; D1 PAM: inactive

What do the screens show for `Cc1ccccc1C(=O)OCc1cc(=O)n2nc(C3CC3)sc2n1`?
DRD3 agonist: inactive; D1 agonist: inactive; D1 PAM: inactive; D1 antag: inactive

Results for Cc1ccc(Cl)cc1N1CCN(C(=O)c2ccc(NC3=NC4CS(=O)(=O)CC4S3)cc2)CC1 (centres undefined) ?
DRD3 agonist: inactive; D1 agonist: inactive; D3 antag: inactive; D1 PAM: inactive; D1 antag: -44.0

Results for Cc1ccc(C(=O)N(c2ccc(C)cc2)S(=O)(=O)c2ccc(Cl)cc2)cc1 ?
DRD3 agonist: inactive; D1 agonist: inactive; D1 PAM: inactive; D1 antag: inactive

Results for Cc1ccc2c(c1)-c1nc(-c3ccc4c(c3)NC(=O)CO4)cc(-c3ccc(F)cc3)c1CO2 ?
DRD3 agonist: inactive; D1 agonist: inactive; D1 PAM: inactive; D1 antag: inactive

How did Cc1ccc(NC(=O)CCNS(=O)(=O)c2ccccc2F)cc1S(=O)(=O)N1CCOCC1 do in these assays?
DRD3 agonist: inactive; D1 agonist: inactive; D3 antag: inactive; D1 PAM: inactive; D1 antag: -59

How did CCC(NC(C)C)C(O)c1ccc(O)c(O)c1 (centres undefined) do in these assays?
DRD3 agonist: 34.0!; D1 agonist: inactive; D3 antag: inactive; D1 PAM: inactive; D1 antag: inactive

What do the screens show for `CSC1=C(C#N)C(c2ccccc2Cl)C(C(=O)c2cccs2)C(O)(C(F)(F)F)N1` (centres undefined)?
DRD3 agonist: inactive; D1 agonist: inactive; D3 antag: inactive; D1 PAM: inactive; D1 antag: -31

Results for COc1ccc(C)cc1-n1cnc2cc(C(=O)NC3CCCCCC3)ccc21 ?
DRD3 agonist: inactive; D1 agonist: inactive; D1 PAM: inactive; D1 antag: inactive

Results for CCOC(=O)COc1ccc(F)cc1C(=O)c1ccn2nc(-c3ccc(Cl)cc3)cc2n1 ?
DRD3 agonist: inactive; D1 agonist: inactive; D1 PAM: inactive; D1 antag: inactive

What do the screens show for `Cc1ccc(NC(=O)Cn2c(=O)n(CC3CCC(C(=O)NC(C)C)CC3)c(=O)c3sccc32)cc1` (centres undefined)?
DRD3 agonist: inactive; D1 agonist: inactive; D1 PAM: inactive; D1 antag: -44

Results for OC[C@@H](O)C(O)[C@H](O)CO ?
DRD3 agonist: inactive

Results for O=C(NCCN1CCN(c2ccccc2)CC1)Nc1ccc(Cl)cc1 ?
DRD3 agonist: inactive; D1 agonist: 30; D3 antag: -55; D1 PAM: inactive; D1 antag: -32

How did O=C(CS(=O)c1ccc(C(F)(F)F)cc1[N+](=O)[O-])Oc1ccccc1 (centres undefined) do in these assays?
DRD3 agonist: inactive; D1 agonist: inactive; D3 antag: inconclusive; D1 PAM: inactive; D1 antag: inactive

Results for CCOC(=O)c1c(CC(C)C)csc1NC(=O)COC(=O)c1ccc(O)cc1 ?
DRD3 agonist: 36; D1 agonist: inactive; D3 antag: inactive; D1 PAM: inactive; D1 antag: inactive
